Measured values from the supplement of paper PMC13380429.

Tested on: Vero E6 infected with SARS-CoV-2
Test: inhibition of SARS-CoV-2 cytopathic effect; higher = more antiviral protection, active = above 15
Settings: 48 h

Measured: inhibition of SARS-CoV-2 cytopathic effect

CN(C)CCNc1nc2cc(O)ccc2c2c1C(=O)c1ccccc1-2
inactive: 1 nM 0.16% | 8.33 nM 1.19% | 100 nM -1.3% | 833.33 nM -7.91% | 10000 nM -23.6%

O=C(O)c1ccccc1C(=O)Nc1ccc(-c2ccccc2)cc1 [kartogenin]
inactive: 1 nM 3.34% | 8.33 nM 2.53% | 100 nM 0.87% | 833.33 nM 1.12% | 10000 nM 1.02%

CCC(=O)NCC[C@@H]1CCc2ccc3c(c21)CCO3 [ramelteon]
inactive: 1 nM 0.77% | 8.33 nM -0.74% | 100 nM -1.05% | 833.33 nM 0.28% | 10000 nM -10.8%

O=C(NCc1ccccc1)c1csc(Nc2ccncn2)n1 [thiazovivin]
inactive: 1 nM -2.48% | 8.33 nM 1.22% | 100 nM -1.94% | 833.33 nM -2% | 10000 nM -11.5%

O=C(O)c1cc2ccccc2s1
inactive: 1 nM -0.94% | 8.33 nM -1.01% | 100 nM -0.94% | 833.33 nM -0.45% | 10000 nM 0.62%

O=C(O)CCCc1ccc(N(CCCl)CCCl)cc1 [chlorambucil]
inactive: 1 nM -0.23% | 8.33 nM 0.88% | 100 nM -0.7% | 833.33 nM -1.67% | 10000 nM -0.16%

CN1CCN(c2ncc(-c3cc(Cl)cc(Cl)c3Cl)c(N)n2)CC1 [sipatrigine]
inactive: 1 nM -3.16% | 8.33 nM -4.99% | 100 nM -2.74% | 833.33 nM -3.24% | 10000 nM 2.7%

CC(O)CN1CCN(CC(=O)[O-])CCN(CC(=O)[O-])CCN(CC(=O)[O-])CC1.[Gd+3] (stereo not given) [gadoteridol]
inactive: 1 nM 0.66% | 8.33 nM -0.76% | 100 nM 0.17% | 833.33 nM 0.32% | 10000 nM -3.99%
